# Where a name gives a salt, the structure may show the parent alone. Hit rate of the full screen: of about 1,500 compounds, about 30 (2%) showed activity. Many of the other results were omitted from the sample, so actives are more common in it than they were. Unmarked numbers belong to inactive results.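 How the source made its calls: active = robust z-score below -2; a few such results were not called.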
# System: optoTopBP1 Flp-In 293 T-REx (HEK293) cells
# Assay: light-induced TopBP1 condensate (nuclear foci) count, plate-normalised robust z-score vs non-control wells; higher = more TopBP1 condensates (negative = condensation inhibitor), active = hit call of the paper
# Conditions: 10 µM; incubation time 2 h
row,SMILES,light-induced TopBP1 condensate (z-score)
1,O=c1[nH]cnc2c1ncn2[C@@H]1O[C@H](CO)[C@@H](O)[C@H]1O [Inosine],-0.394
2,CC[N+]1(CC)CCC(=C(c2ccccc2)c2ccccc2)C1C (stereo not drawn) [Prifinium Bromide],1.11
3,CC[N+](C)(CC)CCOC(=O)C1c2ccccc2Oc2ccccc21 [Methantheline bromide],0.691
4,CC(C)(CO)C(O)C(=O)NCCCO (stereo not drawn) [Panthenol (D)],0.585
5,CC=CC(=O)N(CC)c1ccccc1C [Crotamiton],-1.09
6,CSc1nc2cc(Cl)c(Oc3cccc(Cl)c3Cl)cc2[nH]1 [Triclabendazole],-2.43 (active)
7,COC(=O)Nc1nc2cc(C(=O)c3ccccc3)ccc2[nH]1 [Mebendazole],-1.07
8,N=C(NCCCCCCNC(=N)NC(=N)Nc1ccc(Cl)cc1)NC(=N)Nc1ccc(Cl)cc1 [Chlorhexidine],0.68
9,O=C(O)c1cc(/N=N/c2ccc(S(=O)(=O)Nc3ccccn3)cc2)ccc1O [Sulfasalazine],-0.0783
10,C[C@H]1O[C@@H](O[C@H]2[C@@H](O)C[C@H](O[C@H]3[C@@H](O)C[C@H](O[C@H]4CC[C@@]5(C)[C@H](CC[C@@H]6[C@@H]5C[C@@H](O)[C@]5(C)[C@@H](C7=CC(=O)OC7)CC[C@]65O)C4)O[C@@H]3C)O[C@@H]2C)C[C@H](O)[C@@H]1O [Digoxin],-2.42 (active)
11,CCC(C)n1ncn(-c2ccc(N3CCN(c4ccc(OCC5COC(Cn6cncn6)(c6ccc(Cl)cc6Cl)O5)cc4)CC3)cc2)c1=O (stereo not drawn) [Itraconazole],-0.757
12,"CC(C)(S)C(N)C(=O)O (racemic) [D,L-Penicillamine]",1.98
13,CC[C@H]1OC(=O)[C@H](C)[C@@H](O[C@H]2C[C@@](C)(OC)[C@@H](O)[C@H](C)O2)[C@H](C)[C@@H](O[C@@H]2O[C@H](C)C[C@H](N(C)C)[C@H]2O)[C@](C)(O)C[C@@H](C)C(=O)[C@H](C)[C@@H](O)[C@]1(C)O [Erythromycin],-0.359
14,N=c1ccn2c(n1)O[C@H]1[C@H](O)[C@@H](CO)O[C@H]12 [Ancitabine hydrochloride],-2.02 (active)
15,Oc1c(Cl)cc(Cl)c2cccnc12 [Chloroxine],-0.15
16,CC[C@H]1OC(=O)C[C@@H](O)[C@H](C)[C@@H](O[C@@H]2O[C@H](C)[C@@H](O[C@H]3C[C@@](C)(O)[C@@H](O)[C@H](C)O3)[C@H](N(C)C)[C@H]2O)[C@@H](CC=O)C[C@@H](C)C(=O)/C=C/C(C)=C/[C@@H]1CO[C@@H]1O[C@H](C)[C@@H](O)[C@@H](OC)[C@H]1OC [Tylosin],0.755
17,CCCNC(C)(C)C(=O)Nc1ccccc1C [Quatacaine],-0.106
18,CCOc1ccc2nc3cc(N)ccc3c(N)c2c1 [Ethacridine lactate],0.0605
19,CNCCC=C1c2ccccc2C=Cc2ccccc21 [Norcyclobenzaprine],-0.386
20,CC(C)NCC(O)COc1cccc2[nH]c3ccccc3c12 (stereo not drawn) [Carazolol],-1.07
21,COc1cccc2c1C(=O)c1c(O)c3c(c(O)c1C2=O)C[C@@](O)(C(=O)CO)C[C@@H]3O[C@H]1C[C@H](N)[C@@H](O)[C@H](C)O1 [Epirubicin hydrochloride],-3.05 (active)

row,SMILES,light-induced TopBP1 condensate (z-score)
1,C=CCOc1ccc(CC(=O)O)cc1Cl [Alclofenac],0.0679
2,CN1CCC(OC(c2ccccc2)c2ccccc2)CC1 [Diphenylpyraline hydrochloride],-0.243
3,CCCCOC(=O)c1ccccc1Nc1cccc(C(F)(F)F)c1 [Ufenamate],-0.0275
4,COc1cc([S+](C)[O-])ccc1-c1nc2cccnc2[nH]1 (stereo not drawn) [Sulmazole],1.19
5,COc1ccc(C(=O)c2ccc(C)cc2)c(O)c1 [Mexenone],0.105
6,CCN1CCN(Cc2ccc(Nc3ncc(F)c(-c4cc(F)c5nc(C)n(C(C)C)c5c4)n3)nc2)CC1 [Abemaciclib],-0.486
7,CC(=O)Oc1cccc2c1C(=O)c1c(OC(C)=O)cc(C(=O)O)cc1C2=O [Diacerein],-1.09
8,C[C@H]1[C@H](OC(=O)CCC(=O)O)O[C@@H]2O[C@@]3(C)CC[C@H]4[C@H](C)CC[C@@H]1[C@@]24OO3 [Artesunate],-0.0235
9,CN1C(=O)OC(C)(C)C1=O [Trimethadione],0.285
10,NC(=O)c1cc[n+](CC2=C(C(=O)[O-])N3C(=O)[C@@H](NC(=O)[C@@H](c4ccccc4)S(=O)(=O)O)[C@H]3SC2)cc1 [Cefsulodin sodium salt],0.128
11,CNCCCC12CCC(c3ccccc31)c1ccccc12 [Maprotiline hydrochloride],-0.0912
12,COCC(=O)O[C@]1(CCN(C)CCCc2nc3ccccc3[nH]2)CCc2cc(F)ccc2[C@@H]1C(C)C [Mibefradil],-2.07 (active)
13,CC(COc1ccccc1)NC(C)C(O)c1ccc(O)cc1 (stereo not drawn) [Isoxsuprine hydrochloride],-0.14
14,CCN(CC)CCCC(C)Nc1ccnc2cc(Cl)ccc12 (stereo not drawn) [Chloroquine diphosphate],-0.187
15,CC(=O)OCC(=O)[C@@]12N=C(C)O[C@@H]1C[C@H]1[C@@H]3CCC4=CC(=O)C=C[C@]4(C)[C@H]3[C@@H](O)C[C@@]12C [Deflazacort],-0.182
16,CCN(CC)C(=S)SSC(=S)N(CC)CC [Disulfiram],-4.41 (active)
17,CC[C@@H]([C@H](C)O)n1ncn(-c2ccc(N3CCN(c4ccc(OC[C@@H]5CO[C@@](Cn6cncn6)(c6ccc(F)cc6F)C5)cc4)CC3)cc2)c1=O [Posaconazole],-2.52 (active)
18,CNCC[C@@H](Oc1ccccc1C)c1ccccc1 [Tomoxetine hydrochloride],-1.4
19,COc1cc(NC(C)CCCN)c2ncccc2c1 (stereo not drawn) [Primaquine diphosphate],-1.07
20,COc1c(O[C@@H]2O[C@H](CO)[C@@H](O)[C@H](O)[C@H]2O)cc2c(c1OC)-c1ccc(SC)c(=O)cc1[C@@H](NC(C)=O)CC2 [Thiocolchicoside],-0.423
21,CC(C)(C)NC[C@H](O)COc1ccccc1C1CCCC1 [Penbutolol sulfate],-0.793

row,SMILES,light-induced TopBP1 condensate (z-score)
1,CC(=O)N[C@H]1[C@H]([C@H](O)[C@H](O)CO)OC(C(=O)O)=C[C@@H]1NC(=N)N [Zanamivir],-0.513
2,CN1CCC(=C2c3ccccc3Sc3ccccc32)CC1 [Pimethixene maleate],-1.21
3,O=C(CCCCC(=O)Nc1c(I)cc(I)c(C(=O)O)c1I)Nc1c(I)cc(I)c(C(=O)O)c1I [Iodipamide],-0.465
4,COc1ccccc1Oc1c(NS(=O)(=O)c2ccc(C(C)(C)C)cc2)nc(-c2ncccn2)nc1OCCO [Bosentan],0.343
5,CN(C)C(=O)COC(=O)Cc1ccc(OC(=O)c2ccc(NC(=N)N)cc2)cc1 [Camostat mesylate],-0.369
6,Cc1c(Cl)cccc1Nc1ncccc1C(=O)O [Clonixin Lysinate],0.77
7,CC(=O)O[C@H]1C[C@@H]2CC[C@@H]3[C@H](CC[C@@]4(C)[C@H]3C[C@H]([N+]3(C)CCCCC3)[C@@H]4OC(C)=O)[C@@]2(C)C[C@@H]1N1CCCCC1 [Vecuronium bromide],0.392
8,COC(=O)C1=C(C)NC(C)=C(C(=O)O[C@H]2CCN(Cc3ccccc3)C2)[C@H]1c1cccc([N+](=O)[O-])c1 [Barnidipine Hydrochloride],-1.06
9,Cn1cc(C(=O)[C@@H]2CCc3[nH]cnc3C2)c2ccccc21 [Ramosetron hydrochloride],-0.549
10,Clc1ccc(C(Cn2ccnc2)OCc2csc3c(Cl)cccc23)c(Cl)c1 (stereo not drawn) [Sertaconazole nitrate],0.206
11,CC(C)=CCOc1ccc(/C=C/C(=O)c2ccc(OCC=C(C)C)cc2OCC(=O)O)cc1 [Sofalcone],0.373
12,CC(=O)OC(C)OC(=O)C(C)c1ccc(-c2ccccc2)c(F)c1 (stereo not drawn) [Flurbiprofen axetil],-0.559
13,CC(C(=O)O)c1cccc(Oc2ccccc2)c1 (stereo not drawn) [Fenoprofen calcium salt dihydrate],0.527
14,CC(=O)OCC(=O)[C@@]1(O)CC[C@H]2[C@@H]3CCC4=CC(=O)C=C[C@]4(C)[C@@]3(F)[C@@H](O)C[C@@]21C [Isoflupredone acetate],0.491
15,Cc1cc2nc3ccc(N(C)C)cc3[s+]c2cc1N [Tolonium chloride],-9.72 (active)
16,CCN(CC)C(=O)Nc1ccc(OCC(O)CNC(C)(C)C)c(C(C)=O)c1 (stereo not drawn) [Celiprolol hydrochloride],-0.488
17,N#C/C(=C1/SCC(c2ccccc2Cl)S1)n1ccnc1 (stereo not drawn) [Lanoconazole],0.321
18,CC(=O)[C@@]12O[C@](C)(c3ccccc3)O[C@@H]1C[C@H]1[C@@H]3CCC4=CC(=O)CC[C@]4(C)[C@H]3CC[C@@]12C [Algestone acetophenide],-1.65
19,O=C(O)COc1nn(Cc2ccccc2)c2ccccc12 [Bendazac],-0.242
20,CNCC[C@@H](Oc1cccc2ccccc12)c1cccs1 [(R)-Duloxetine hydrochloride],-1.75
21,CCOC(=O)c1c(N)sc2c1CCN(Cc1ccccc1)C2 [Tinoridine hydrochloride],0.308
